# Unmarked numbers belong to inactive results. Inconclusive results are not listed. Where a call stands in place of a potency, no number is given. Calls of active or inactive are those of the source. Unless noted, calls come from the whole dose curve.
# Key:
# [1] = Nuclear factor erythroid 2-related factor 2/antioxidant responsive element (Nrf2/ARE) small molecule agonists: qHTS cell viability counter screen in human keratinocytes (AID 1919968; active = well fitted curve in the direction sought with a large enough effect in the repeat runs; an effect the other way counts as inactive or inconclusive; note: nearly all actives have a fitted effect of over 55% in size)
# In short: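 KeratinoSens HaCaT cells, 1,500/well, preincubated 5 h, then exposed to compounds in DMSO for 23 h at 37 C/5% CO2. Viability read as CellTiter-Fluor fluorescence after 1 h, in the same wells as the ARE-luciferase read.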
# [2] = Nuclear factor erythroid 2-related factor 2/antioxidant responsive element (Nrf2/ARE) small molecule agonists: luciferase reporter gene qHTS assay in human keratinocytes (AID 1919969); note: nearly all actives have a fitted effect of over 35% in size; note: potency is the fitted concentration of half-maximal effect
# [3] = target: Gonadotropin-releasing hormone receptor (Homo sapiens) (UniProt P30968); test: Human gonadotropin-releasing hormone receptor (GnRHR) small molecule agonists, calcium flux assay in GnRHR-HEK293 cells (AID 1920063); note: nearly all actives have a fitted effect of over 35% in size
# Sequence of Gonadotropin-releasing hormone receptor (Homo sapiens) (P30968 whole entry, looked up): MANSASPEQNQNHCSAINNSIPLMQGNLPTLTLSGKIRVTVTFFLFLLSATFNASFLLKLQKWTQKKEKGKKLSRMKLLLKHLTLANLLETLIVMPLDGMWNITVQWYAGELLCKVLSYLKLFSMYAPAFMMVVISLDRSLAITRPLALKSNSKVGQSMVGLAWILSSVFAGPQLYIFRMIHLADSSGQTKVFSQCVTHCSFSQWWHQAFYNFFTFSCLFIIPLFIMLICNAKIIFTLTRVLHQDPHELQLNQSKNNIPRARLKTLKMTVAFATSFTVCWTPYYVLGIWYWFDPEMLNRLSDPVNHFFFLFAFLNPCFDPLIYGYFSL
# In short: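 HEK293 cells stably expressing human GnRHR were dye-loaded for 1 h at 37 C. Compound was added in agonist mode and fluorescence (Ex/Em 480/540) recorded kinetically for 3 min. Fifteen concentrations, triplicates.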
# [4] = target: KiSS-1 receptor (Homo sapiens) (UniProt Q969F8); test: Human kisspeptin (KISS1R) small molecule agonists, calcium flux assay in KISS1R-HEK293 cells (AID 1920064; active = well fitted curve in the direction sought with a large enough effect in the repeat runs; an effect the other way counts as inactive or inconclusive)
# Sequence of KiSS-1 receptor (Homo sapiens) (Q969F8 whole entry, looked up): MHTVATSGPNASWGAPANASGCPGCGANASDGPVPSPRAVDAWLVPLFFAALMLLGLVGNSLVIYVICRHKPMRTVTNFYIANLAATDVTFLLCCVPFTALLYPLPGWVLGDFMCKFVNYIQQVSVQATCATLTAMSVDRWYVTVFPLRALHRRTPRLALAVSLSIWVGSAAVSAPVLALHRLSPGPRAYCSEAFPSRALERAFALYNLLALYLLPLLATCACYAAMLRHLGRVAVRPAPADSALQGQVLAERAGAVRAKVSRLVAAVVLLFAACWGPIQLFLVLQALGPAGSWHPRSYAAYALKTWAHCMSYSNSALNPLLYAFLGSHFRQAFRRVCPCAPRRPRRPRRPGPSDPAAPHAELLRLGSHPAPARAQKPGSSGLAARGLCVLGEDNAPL
# In short: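 HEK293 cells stably expressing human KISS1R were loaded with calcium dye for 1 h at 37 C, then given compound; fluorescence (Ex/Em 480/540) was read kinetically for 3 min. Fifteen concentrations, triplicate.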
# [5] = G protein-coupled receptor (GPCR) small molecule agonists, calcium flux assay: HEK293 wild type cell line counter screen (AID 1920065)
# In short: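 Wild-type HEK293 cells plated 18 h, loaded with calcium dye 1 h at 37 C, then compounds added in agonist mode (ATP as positive control). Kinetic fluorescence Ex/Em 480/540 recorded 3 min at 1 sec intervals; 15 concentrations, triplicate.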
# [6] = p53 small molecule agonists, cell-based qHTS assay with human liver microsomes: qHTS cell viability counter screen (AID 1963579); note: nearly all actives have a fitted effect of over 45% in size
# In short: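 Seed p53RE-bla cells at 4,000 per well; incubate 5 h at 37 C; add compound, human liver microsomes and NADPH; incubate 16 h at 37 C; add CellTiter-Glo; after 30 min at room temperature, read luminescence.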
# [7] = target: 5-hydroxytryptamine receptor 2A (Homo sapiens) (UniProt P28223); test: 5-hydroxytryptamine receptor 2A (HTR2A) small molecule antagonists, cell-based qHTS assay (AID 1963586); note: nearly all actives have a fitted effect of over 45% in size
# Sequence of 5-hydroxytryptamine receptor 2A (Homo sapiens) (P28223 whole entry, looked up): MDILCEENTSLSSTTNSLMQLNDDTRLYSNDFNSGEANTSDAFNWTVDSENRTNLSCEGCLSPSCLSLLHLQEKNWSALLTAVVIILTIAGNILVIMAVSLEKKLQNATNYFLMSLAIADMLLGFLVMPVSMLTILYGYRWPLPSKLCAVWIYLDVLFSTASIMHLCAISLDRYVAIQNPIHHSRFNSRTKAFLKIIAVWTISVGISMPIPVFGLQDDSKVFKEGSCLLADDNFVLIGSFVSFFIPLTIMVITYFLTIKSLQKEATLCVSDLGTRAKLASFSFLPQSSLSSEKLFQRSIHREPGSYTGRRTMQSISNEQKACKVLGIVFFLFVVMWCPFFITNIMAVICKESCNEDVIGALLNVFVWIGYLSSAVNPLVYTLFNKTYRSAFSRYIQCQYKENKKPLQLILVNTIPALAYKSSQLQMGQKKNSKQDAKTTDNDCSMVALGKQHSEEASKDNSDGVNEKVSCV
# In short: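 Antagonist-mode intracellular calcium assay: DOI (4 nM) added after 5 min compound pre-incubation at room temperature to dye-loaded HTR2A-CHO cells. Fluorescence followed for 3 min, sampled every second.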
# [8] = target: 5-hydroxytryptamine receptor 2A (Homo sapiens) (UniProt P28223); test: 5-hydroxytryptamine receptor 2A (HTR2A) small molecule agonists, cell-based qHTS assay (AID 1963587); note: nearly all actives have a fitted effect of over 30% in size
# In short: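 Kinetic calcium-flux fluorescence (2 min, 1 sec intervals) after compound addition in agonist mode. HTR2A-CHO cells were cultured 18 h, then dye-loaded 1 h at 37 C.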
# [9] = target: Muscarinic acetylcholine receptor M1 (Homo sapiens) (UniProt P11229); test: Cholinergic receptor muscarinic 1 (CHRM1) small molecule antagonists, cell-based qHTS assay (AID 1963588); note: nearly all actives have a fitted effect of over 40% in size
# Sequence of Muscarinic acetylcholine receptor M1 (Homo sapiens) (P11229 whole entry, looked up): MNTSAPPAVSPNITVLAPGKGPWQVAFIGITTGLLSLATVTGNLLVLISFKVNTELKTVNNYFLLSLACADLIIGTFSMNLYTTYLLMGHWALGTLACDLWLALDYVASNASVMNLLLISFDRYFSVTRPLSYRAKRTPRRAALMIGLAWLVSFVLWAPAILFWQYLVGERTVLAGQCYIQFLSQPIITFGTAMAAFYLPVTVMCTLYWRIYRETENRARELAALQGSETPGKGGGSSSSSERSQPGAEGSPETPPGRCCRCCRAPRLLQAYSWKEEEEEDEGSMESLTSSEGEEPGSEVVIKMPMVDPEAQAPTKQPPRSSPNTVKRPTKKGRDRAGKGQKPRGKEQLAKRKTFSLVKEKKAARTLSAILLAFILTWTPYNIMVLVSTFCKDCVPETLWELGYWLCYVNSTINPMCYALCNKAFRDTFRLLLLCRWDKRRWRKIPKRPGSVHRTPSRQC
# In short: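 CHRM1-CHO calcium-flux assay, antagonist mode. Cells were seeded 18 h, dye-loaded 1 h at 37 C and given compound for 5 min at RT, then acetylcholine was added at 50nM. FDSS fluorescence was read 3 min; 15 concentrations, three runs.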
# [10] = target: Muscarinic acetylcholine receptor M1 (Homo sapiens) (UniProt P11229); test: Cholinergic receptor muscarinic 1 (CHRM1) small molecule agonists, cell-based qHTS assay (AID 1963589); note: nearly all actives have a fitted effect of over 35% in size
# In short: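 CHO cells stably expressing human CHRM1 were loaded with calcium dye for 1 h at 37 C, then compound was added in agonist mode. Intracellular calcium fluorescence was followed kinetically at 1 s intervals. Fifteen concentrations were tested in three independent runs.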
# [11] = cAMP Responsive Elements (CRE) small molecule agonists, cell-based qHTS assay (AID 1963590)
# In short: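 CRE-bla HEK 293T cells, 2,000/well in DMEM with 10% dialyzed FBS and 25 mM HEPES, pre-incubated 18 h at 37 C, then exposed to compound 3 h at 37 C. Beta-lactamase reporter read with LiveBLAzer B/G FRET substrate after 2 h at room temperature.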
# [12] = cAMP Responsive Elements (CRE) small molecule antagonists, cell-based qHTS assay (AID 1963591; active = well fitted inhibition curve with a large enough effect in the signal ratio in the repeat runs, not every such curve was filed as active; the % refers to the signal ratio)
# In short: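 CRE-bla HEK293T cells plated 18 h, then given compound plus NKH477 at 0.25 uM final for 3 h at 37C. Beta-lactamase reporter read with LiveBLAzer B/G FRET substrate after 2 h at room temperature.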
# [13] = target: Beta-2 adrenergic receptor (Homo sapiens) (UniProt P07550); test: Adrenergic beta2 receptor (ADRB2) small molecule agonists, cell-based qHTS assay (AID 1963593);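 note: CHO cells stably overexpressing human ADRB2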
# Sequence of Beta-2 adrenergic receptor (Homo sapiens) (P07550 whole entry, looked up): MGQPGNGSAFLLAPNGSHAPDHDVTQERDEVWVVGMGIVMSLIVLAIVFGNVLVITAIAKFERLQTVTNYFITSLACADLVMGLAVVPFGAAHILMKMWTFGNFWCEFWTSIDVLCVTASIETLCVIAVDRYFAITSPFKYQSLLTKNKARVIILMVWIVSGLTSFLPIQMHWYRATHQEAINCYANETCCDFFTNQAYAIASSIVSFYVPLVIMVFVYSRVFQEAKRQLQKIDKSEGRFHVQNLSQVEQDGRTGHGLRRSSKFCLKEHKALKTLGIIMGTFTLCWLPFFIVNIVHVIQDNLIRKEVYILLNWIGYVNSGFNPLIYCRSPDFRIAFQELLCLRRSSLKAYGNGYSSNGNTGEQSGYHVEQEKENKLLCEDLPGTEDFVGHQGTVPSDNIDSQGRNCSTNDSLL
# In short: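 CHO cells stably over-expressing ADRB2 were plated overnight at 37C, then dosed with compounds plus a stimulation mix containing 100uM IBMX and 25uM Ro-20-1724 for 0.5hr at room temperature. cAMP was measured by HTRF competition, 1hr.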
# [14] = target: D(2) dopamine receptor (Homo sapiens) (UniProt P14416); test: Dopamine D2 receptor (DRD2) small molecule agonists, cell-based qHTS assay (AID 1963594); note: nearly all actives have a fitted effect of over 35% in size
# Sequence of D(2) dopamine receptor (Homo sapiens) (P14416 whole entry, looked up): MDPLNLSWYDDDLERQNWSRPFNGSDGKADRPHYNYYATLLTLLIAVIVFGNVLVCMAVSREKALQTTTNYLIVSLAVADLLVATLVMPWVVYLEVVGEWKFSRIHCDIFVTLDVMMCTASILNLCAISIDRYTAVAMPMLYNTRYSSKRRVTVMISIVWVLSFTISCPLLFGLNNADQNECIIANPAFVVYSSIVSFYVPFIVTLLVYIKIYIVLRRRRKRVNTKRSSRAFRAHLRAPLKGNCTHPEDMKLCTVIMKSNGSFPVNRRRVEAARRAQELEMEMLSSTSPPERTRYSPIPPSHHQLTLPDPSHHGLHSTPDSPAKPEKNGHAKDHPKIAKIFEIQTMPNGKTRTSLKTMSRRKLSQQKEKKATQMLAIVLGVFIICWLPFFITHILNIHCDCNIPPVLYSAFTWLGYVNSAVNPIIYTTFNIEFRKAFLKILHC
# In short: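 cAMP accumulation in DRD2-HEK293 cells measured by HTRF after 1 h detection; compounds added 10 min before NKH477 (200nM […]) forskolin-analogue stimulation, 30 min at room temperature, with Ro20-1724 present at 0.1 mM final.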
# [15] = target: D(2) dopamine receptor (Homo sapiens) (UniProt P14416); test: Dopamine D2 receptor (DRD2) small molecule antagonists, cell-based qHTS assay (AID 1963595; active = well fitted inhibition curve with a large enough effect in the signal ratio in the repeat runs, with a control signal flat; the % refers to the signal ratio)
# In short: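 Antagonism was scored as restored cAMP in HEK293-DRD2 cells. These cells were stimulated with 200 nM NKH477 and 12 nM quinpirole for 30 min at room temperature, in the presence of 0.1 mM Ro20-1724.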
# [16] = p53 small molecule agonists, cell-based qHTS assay: qHTS cell viability counter screen (AID 1963581); note: nearly all actives have a fitted effect of over 45% in size
# In short: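 p53RE-bla HCT-116 cells, compounds added 5 h after plating and incubated 16 h at 37 C. Cytotoxicity measured in the same wells as intracellular ATP by CellTiter-Glo luminescence after 30 min at room temperature.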
# [17] = target: Beta-2 adrenergic receptor (Homo sapiens) (UniProt P07550); test: Adrenergic beta2 receptor (ADRB2) small molecule antagonists, cell-based qHTS assay (AID 1963592); note: series mostly up to about 92 µM; nearly all actives have a fitted effect of over 50% in size
# In short: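 Cells (CHO, stable ADRB2 overexpression) incubated 18-20hr at 37C; compounds added from DMSO; agonist mix (1nM isoproterenol, 100uM IBMX, 25uM Ro-20-1724) added; 0.5hr RT; d2-cAMP and anti-cAMP-cryptate added; 1hr RT; 665/615 nm read.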
# [18] = p53 small molecule agonists, cell-based qHTS assay with rat liver microsomes: qHTS cell viability counter screen (AID 1963580); note: nearly all actives have a fitted effect of over 45% in size
# In short: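 HCT-116 p53RE-bla, 4,000 cells/well, 5 h pre-incubation; cpd + rat liver microsomes 0.5 mg/mL + NADPH 0.5 mg/mL (final); 16 h, 37 C; CellTiter-Glo, 30 min RT; luminescence.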
SMILES,Potency [1],Potency [2],Potency [3],Potency [4],Potency [5],Potency [6],Potency [7],Potency [8],Potency [9],Potency [10],Potency [11],Potency [12],Potency [13],Potency [14],Potency [15],Potency [16],Potency [17],Potency [18]
CNC(=O)O/N=C(\C)SC,inactive,inactive,inactive,inactive,inactive,inactive,inactive,inactive,inactive,inactive,inactive,inactive,inactive,inactive,inactive,,,
O=C(O)c1cccc(Cl)c1,inactive,inactive,inactive,inactive,inactive,inactive,inactive,,inactive,inactive,inactive,inactive,,inactive,inactive,inactive,inactive,
CCC(C)(C)O,inactive,inactive,inactive,inactive,inactive,inactive,inactive,inactive,inactive,inactive,inactive,inactive,inactive,inactive,inactive,,inactive,
ClC(Cl)Br,inactive,inactive,inactive,inactive,inactive,inactive,inactive,inactive,inactive,inactive,inactive,inactive,,inactive,inactive,,inactive,inactive
Cc1ccc2cc3c(ccc4ccccc43)c3c2c1CC3,inactive,inactive,inactive,inactive,inactive,inactive,,,,,inactive,inactive,,inactive,inactive,inactive,inactive,inactive
C=C(C)[C@H]1CN[C@H](C(=O)O)[C@H]1CC(=O)O,inactive,inactive,inactive,inactive,inactive,inactive,,inactive,inactive,inactive,inactive,inactive,inactive,inactive,inactive,inactive,,
CCC1(CC)C(=O)NC(=O)NC1=O,inactive,inactive,inactive,inactive,inactive,inactive,inactive,inactive,inactive,inactive,inactive,inactive,,inactive,,,inactive,inactive
CS(=O)(=O)c1ccc(C(=O)C2C(=O)CCCC2=O)c([N+](=O)[O-])c1,inactive,inactive,inactive,inactive,inactive,inactive,inactive,inactive,,,,,,,inactive,inactive,inactive,
O=Cc1ccc2c(c1)OCO2,inactive,inactive,inactive,inactive,inactive,inactive,inactive,inactive,inactive,inactive,inactive,inactive,,inactive,inactive,,inactive,inactive
Cc1ncsc1CCCl,inactive,inactive,inactive,inactive,inactive,,inactive,inactive,inactive,inactive,inactive,inactive,,inactive,inactive,inactive,,inactive
O=C(Cc1ccccc1)OCc1ccccc1,inactive,inactive,inactive,inactive,inactive,inactive,,inactive,inactive,inactive,inactive,inactive,,inactive,inactive,,inactive,inactive
ClC(Cl)C(Cl)(Cl)Cl,inactive,inactive,inactive,inactive,inactive,,inactive,inactive,inactive,inactive,inactive,inactive,,inactive,inactive,inactive,inactive,inactive
C[N+](C)=CCl,inactive,inactive,inactive,inactive,inactive,inactive,inactive,inactive,inactive,inactive,inactive,,,inactive,inactive,inactive,inactive,
COP(=S)(Oc1cc(Cl)c(Br)cc1Cl)c1ccccc1 (stereo not given),inactive,48.6 µM (active),inactive,inactive,inactive,inactive,inactive,inactive,inactive,inactive,,inactive,inactive,inactive,inactive,inactive,inactive,
BrCC1CO1 (stereo not given),inactive,inactive,inactive,inactive,inactive,inactive,inactive,inactive,inactive,,inactive,inactive,,inactive,inactive,,inactive,inactive
CC[N+]1(CCOC(=O)C(O)(c2ccccc2)c2ccccc2)CCCCC1,inactive,inactive,inactive,inactive,inactive,inactive,,,,,inactive,inactive,,inactive,inactive,inactive,inactive,inactive
C1CCC(C2CCCCC2)CC1,inactive,inactive,inactive,inactive,inactive,inactive,,inactive,inactive,inactive,,,inactive,inactive,,inactive,inactive,

# Source: PubChem BioAssay (Tox21)
